High-throughput results: PubChem BioAssay, University of Kansas High Throughput Screening Laboratory
Pf apPOL block: Pf-apPOL DNA polymerase inhibition. AID 1794808. inhibition, % at 10 µM. 210,000 tested, 0.25% active. Recombinant Pf-apPOL, molecular beacon fluorescence, 1.5 h
mHTT CaM bind: disrupts binding of mutant huntingtin to calmodulin; inhibition, % at 15 µM; AID 1671202; 190,000 tested, 3.6% active; AlphaScreen His-mHTT/GST-CaM binding, luminescence; P42858;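 further: 0% = both proteins with DMSO and 100% = one protein alone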
Target sequence (P42858 whole entry, looked up, stated change not applied): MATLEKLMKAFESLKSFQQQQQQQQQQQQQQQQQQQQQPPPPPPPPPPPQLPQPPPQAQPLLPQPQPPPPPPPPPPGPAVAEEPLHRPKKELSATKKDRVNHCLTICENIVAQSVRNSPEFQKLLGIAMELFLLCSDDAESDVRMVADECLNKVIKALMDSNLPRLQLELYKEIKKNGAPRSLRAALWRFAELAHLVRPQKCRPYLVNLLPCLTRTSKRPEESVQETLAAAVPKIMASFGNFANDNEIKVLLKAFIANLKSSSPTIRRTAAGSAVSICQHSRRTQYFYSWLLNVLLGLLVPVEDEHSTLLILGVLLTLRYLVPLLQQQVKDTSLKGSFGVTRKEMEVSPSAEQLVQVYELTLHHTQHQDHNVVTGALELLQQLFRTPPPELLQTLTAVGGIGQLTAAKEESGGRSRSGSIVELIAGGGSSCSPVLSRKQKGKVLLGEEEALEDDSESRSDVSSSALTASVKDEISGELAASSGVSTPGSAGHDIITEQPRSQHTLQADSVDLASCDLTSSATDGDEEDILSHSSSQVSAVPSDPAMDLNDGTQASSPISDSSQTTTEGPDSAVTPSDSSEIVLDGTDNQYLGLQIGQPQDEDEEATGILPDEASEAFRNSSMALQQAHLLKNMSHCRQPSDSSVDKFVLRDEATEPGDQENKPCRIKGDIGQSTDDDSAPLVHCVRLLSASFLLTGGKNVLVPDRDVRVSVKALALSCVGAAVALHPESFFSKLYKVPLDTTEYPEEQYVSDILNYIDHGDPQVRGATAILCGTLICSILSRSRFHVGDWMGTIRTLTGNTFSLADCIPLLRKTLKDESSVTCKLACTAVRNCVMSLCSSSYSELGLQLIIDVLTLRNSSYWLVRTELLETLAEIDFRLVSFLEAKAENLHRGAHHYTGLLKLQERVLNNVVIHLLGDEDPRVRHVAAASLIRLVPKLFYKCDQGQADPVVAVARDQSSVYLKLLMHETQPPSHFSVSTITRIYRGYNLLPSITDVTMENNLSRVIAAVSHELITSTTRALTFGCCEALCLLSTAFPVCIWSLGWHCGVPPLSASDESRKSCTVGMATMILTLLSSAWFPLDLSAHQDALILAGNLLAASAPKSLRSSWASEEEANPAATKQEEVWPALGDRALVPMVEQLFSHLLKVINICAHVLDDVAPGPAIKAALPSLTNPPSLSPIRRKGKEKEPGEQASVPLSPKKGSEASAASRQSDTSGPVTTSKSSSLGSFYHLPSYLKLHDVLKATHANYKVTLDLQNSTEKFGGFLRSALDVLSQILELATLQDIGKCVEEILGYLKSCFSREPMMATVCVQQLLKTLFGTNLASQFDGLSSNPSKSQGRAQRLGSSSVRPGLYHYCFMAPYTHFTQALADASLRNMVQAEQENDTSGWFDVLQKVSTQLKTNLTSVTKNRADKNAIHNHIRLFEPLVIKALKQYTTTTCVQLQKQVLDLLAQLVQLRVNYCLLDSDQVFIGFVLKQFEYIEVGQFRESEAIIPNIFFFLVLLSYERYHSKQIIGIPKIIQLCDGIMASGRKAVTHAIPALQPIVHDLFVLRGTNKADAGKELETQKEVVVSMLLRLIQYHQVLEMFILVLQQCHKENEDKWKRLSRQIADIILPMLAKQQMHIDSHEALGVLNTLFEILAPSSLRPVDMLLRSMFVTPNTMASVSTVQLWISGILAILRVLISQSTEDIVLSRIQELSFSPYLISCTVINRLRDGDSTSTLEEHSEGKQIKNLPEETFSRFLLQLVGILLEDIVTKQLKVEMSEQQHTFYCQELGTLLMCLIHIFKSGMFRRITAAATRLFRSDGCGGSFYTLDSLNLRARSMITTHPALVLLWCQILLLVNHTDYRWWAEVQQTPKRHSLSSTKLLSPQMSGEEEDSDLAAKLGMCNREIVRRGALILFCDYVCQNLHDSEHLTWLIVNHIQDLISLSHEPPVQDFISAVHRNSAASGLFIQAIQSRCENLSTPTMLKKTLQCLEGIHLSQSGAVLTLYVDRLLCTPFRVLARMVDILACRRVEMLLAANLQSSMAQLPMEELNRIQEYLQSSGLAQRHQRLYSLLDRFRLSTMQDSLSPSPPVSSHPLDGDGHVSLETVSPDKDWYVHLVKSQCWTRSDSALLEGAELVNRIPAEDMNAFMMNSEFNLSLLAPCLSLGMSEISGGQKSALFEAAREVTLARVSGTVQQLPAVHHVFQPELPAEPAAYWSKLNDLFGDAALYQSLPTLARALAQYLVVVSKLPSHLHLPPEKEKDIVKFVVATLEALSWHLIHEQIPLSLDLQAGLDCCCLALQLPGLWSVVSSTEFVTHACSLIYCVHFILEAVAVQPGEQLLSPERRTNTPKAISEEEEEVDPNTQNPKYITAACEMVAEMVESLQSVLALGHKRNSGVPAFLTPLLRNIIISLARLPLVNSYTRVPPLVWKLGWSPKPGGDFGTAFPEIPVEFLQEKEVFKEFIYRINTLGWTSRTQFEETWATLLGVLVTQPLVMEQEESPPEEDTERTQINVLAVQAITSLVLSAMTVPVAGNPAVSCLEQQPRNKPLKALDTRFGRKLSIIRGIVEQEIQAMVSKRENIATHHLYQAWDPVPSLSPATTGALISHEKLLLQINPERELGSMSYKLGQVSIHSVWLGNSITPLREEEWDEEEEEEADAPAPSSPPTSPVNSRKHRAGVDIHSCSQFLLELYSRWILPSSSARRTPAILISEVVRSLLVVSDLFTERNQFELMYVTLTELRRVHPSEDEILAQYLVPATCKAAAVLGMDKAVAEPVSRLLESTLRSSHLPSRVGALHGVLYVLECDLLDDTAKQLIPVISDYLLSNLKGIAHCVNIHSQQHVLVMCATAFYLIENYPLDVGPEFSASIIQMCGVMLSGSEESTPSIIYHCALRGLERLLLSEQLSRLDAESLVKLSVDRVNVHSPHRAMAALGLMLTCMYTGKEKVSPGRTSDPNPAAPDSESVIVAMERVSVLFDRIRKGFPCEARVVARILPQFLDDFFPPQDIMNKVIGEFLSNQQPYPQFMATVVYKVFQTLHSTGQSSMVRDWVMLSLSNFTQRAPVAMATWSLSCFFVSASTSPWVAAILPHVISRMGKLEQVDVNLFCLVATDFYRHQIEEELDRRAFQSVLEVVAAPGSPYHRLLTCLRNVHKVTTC
An asterisk follows results filed as active; nt = not tested or not shown. This is a sample that favours compounds with a hit; in the whole collection about 3.5% have one here. No stated cut-off is given here; in the data, active means inhibition above about 50%; inactive means the rest.

SMILES | Pf apPOL block | mHTT CaM bind
COc1ccc(CNCc2ccc3c(c2)OCO3)cc1Br | 5 | -1
O=C(/C=C1\Sc2ccccc2N(Cc2ccc(F)cc2)C1=O)NCCc1ccccc1 | 10 | -16
CC1(C)CC(=O)C2=C(C1)N=C1c3ccccc3C(=O)C1C2c1cccc(Cl)c1 (stereo unspecified) | -2 | 64*
COc1ccc(Br)cc1C1Nc2ccc3ncccc3c2C2=C1C(=O)CC(C)(C)C2 (stereo unspecified) | 6 | 53*
Cc1c(O)ccc2c(CN3CCC(C)CC3)cc(=O)oc12 | -6 | -2
COc1ccc(-c2cc(NS(=O)(=O)c3cnc[nH]3)n(C3CCS(=O)(=O)C3)n2)cc1 (stereo unspecified) | -8 | -14
CCOc1ccc(C2C(C#N)=C(C(C#N)C#N)NC(O)(C3CC3)C2[n+]2ccc(C)cc2)cc1 (stereo unspecified) | -3 | 17
CCOc1ccccc1NC(=O)CN(C)S(=O)(=O)c1ccc2[nH]c3c(c2c1)CCCC3 | -1 | 47
Cc1ccc(-c2[nH]c3ccccc3c2C)cc1[N+](=O)[O-] | 0 | 64*
COc1cccc2cc(-c3nc4ccccc4[nH]3)c(=N)oc12 | 75* | 12
CCOC(=O)N1CCN(C(=O)C2CCN(S(=O)(=O)c3ccc(OC)c(OC)c3)CC2)CC1 | -7 | 2
CC1=NN(C(=O)c2ccccc2Br)C(O)(c2ccccc2)C1 (stereo unspecified) | -3 | 1
O=C(NCCNC(=O)c1ccccc1O)c1ccccc1O | 6 | 5
CCOCCCNC(=O)C1CCN(c2nc3cccnc3s2)CC1 | 4 | -2
Cc1cc(C)cc(C(=O)N2CCCC(COc3ccc(C(=O)NC(C)C)cc3)C2)c1 (stereo unspecified) | -4 | 7
COc1ccc(C2/C=C\CN(Cc3ccccc3)[C@@H](C)C(=O)N2Cc2ccc(F)cc2)cc1 (stereo partly specified) | 1 | 73*
O=C(CCc1ccc(O)cc1)NN=CC=Cc1ccccc1 | -19 | nt
C#CCSc1nc(C)c2c(n1)CCCC2 | 1 | -10
Cc1cccc(C)c1NC(=O)C(C)N1C(=O)CCCc2ccccc21 (stereo unspecified) | -6 | -3
Cc1ccc2nc(NC(=O)c3cc([N+](=O)[O-])ccc3Cl)sc2c1 | -3 | -2
CNCC(O)Cn1c2c(c3ccccc31)CCCC2 (stereo unspecified) | -12 | 14
COc1cc(/C=C2\C(=O)NN(c3ccc(Cl)c(Cl)c3)C2=O)cc([N+](=O)[O-])c1O | -6 | 49
OCCCn1c(-c2ccc(Br)cc2)csc1=Nc1ccccc1 | 5 | 59*
CC1(C)C(C=C(Cl)Cl)C1C(=O)Nc1ccc(S(=O)(=O)Nc2ncccn2)cc1 (stereo unspecified) | -2 | 11
O=C(O)c1cnn2cccnc12 | -1 | 9
SMILES | Pf apPOL block | mHTT CaM bind
COc1cccc(NC(=O)c2nn(-c3ccccc3OC)c(=O)c3ccccc23)c1 | -1 | -3
COc1cccc(N(CC(=O)O)S(C)(=O)=O)c1 | -6 | 1
COc1ccccc1CC(=O)N1CCCn2nc(-c3cccc(C)c3)cc2C1 | -7 | 38
O=[N+]([O-])c1ccc(-c2csc(Nc3ccc(Oc4ccccc4)cc3)n2)cc1 | -2 | 60*
CC1(C)CC(=O)C2=C(C1)Nc1ccccc1N(C(=O)C(F)(F)F)C2c1cccc(O)c1 (stereo unspecified) | -8 | 4
COc1cc(/C=C2/C(=O)N(c3ccc(C)c(Cl)c3)N=C2C)ccc1O | -2 | 52*
CS(=O)(=O)Nc1ccc(C2(C(=O)NCc3ccco3)CCCCC2)cc1 | -7 | -5
COc1ccc(CN2CCc3nc(N4CCN(c5ccc(F)cc5)CC4)ncc3C2)cc1 | -3 | 0
Cc1ccc(C(O)C#CC23CC4CC(CC(C4)C2)C3)o1 (stereo unspecified) | 3 | 87*
O=c1c(N=Cc2cccc([N+](=O)[O-])c2)cc2[nH]c3ccccc3c2n1-c1ccccc1 | 4 | 97*
Nc1ccccc1C(=O)NNC(=O)c1ccc(Cl)cc1 | 7 | nt
O=[N+]([O-])c1cccc(/C=C/c2nc(C=Nc3ccc(O)cc3)c(O)o2)c1 | 5 | 50*
O=C(COc1cccc(Cl)c1)Nc1ccccc1F | -5 | -11
Cc1ccc(NC(=O)C2CC(=O)N(CCc3c[nH]c4ccc(C)cc34)C2)c(C)c1 (stereo unspecified) | 3 | 25
COc1cc(/C=C(\C#N)c2nn(-c3ccccc3)c(N)c2C#N)cc(OC)c1OC | -8 | 49
CSc1sc(C)cc1C1C(C(=O)Nc2ccccn2)=C(C)NC2=C1C(=O)CCC2 (stereo unspecified) | -6 | 15
Cc1ccc(S(=O)(=O)Nc2ccc(OC(F)F)cc2)cc1 | -4 | nt
O=C(CCN1C(=O)c2cccc([N+](=O)[O-])c2C1=O)Nc1ccc(OCc2ccccc2)cc1 | 4 | 2
Cc1ccc(-c2nc3ccccc3s2)cc1NC(=O)c1ccc2c(c1)OCCO2 | -2 | 0
Cc1c(NC(=O)CCCn2cnc(-c3ccccc3)cc2=O)c(=O)n(-c2ccccc2)n1C | -7 | -4
O=C(Nc1ccc2c(c1)OCCO2)C1CC(=O)N(CCc2c[nH]c3ccc(F)cc23)C1 (stereo unspecified) | 1 | 43
Cc1cc(-c2nnc(NC(=O)c3ccn(C)n3)o2)c(C)o1 | -6 | 68*
CN(CC(=O)Nc1cc(F)ccc1F)S(=O)(=O)c1cccs1 | 0 | -5
CC1(C)CC(=O)C2=C(C1)Nc1nc(-c3cccc(Cl)c3)nn1C2c1ccc2c(c1)OCO2 (stereo unspecified) | -2 | 61*
Cc1ccc2c(NC(=O)CN3C(=O)CCC3=O)cccc2n1 | -3 | 0
SMILES | Pf apPOL block | mHTT CaM bind
COc1ccc(N=c2oc3ccccc3cc2C(=O)Nc2ccccc2F)cc1 | -7 | 2
Cc1ccc(N=C2C(=O)Nc3cc(Br)c(C)cc32)cc1 | -1 | 55*
Cn1c(CN2CCN(C(=O)c3ccc([N+](=O)[O-])o3)CC2)nc2ccccc21 | 53* | -5
OCCNc1nc(NCCc2cccs2)nc2c1cnn2-c1ccc(F)cc1 | -5 | 56*
O=C(O)CSCC(=O)N1CCCc2ccccc21 | 0 | nt
CCCC(=O)NC(c1ccc(OC)cc1)c1cc(Cl)c2cccnc2c1O (stereo unspecified) | 11 | 25
COc1ccc(Nc2ncc3c(n2)CCN(Cc2cccc(OC)c2OC)C3)c(OC)c1 | -6 | -1
Cc1cccc(C(=O)Nc2c3c(nn2-c2cccc(C)c2C)CSC3)c1 | -6 | 6
O=CNC1CCCc2c1[nH]c1ccc(Cl)cc21 (stereo unspecified) | 2 | 5
CC(=O)c1ccc(NS(C)(=O)=O)cc1 | -6 | nt
COc1cc(/C=C2/SC(c3ccc(C)cc3)=NC2=O)cc(OC)c1OC | 0 | -3
O=C(CN1CCN(c2ccc(F)cc2)CC1)Nc1cccnc1Cl | 0 | 0
CC(=O)N(C)Cc1nn(-c2ccccc2)c2c1CN(Cc1ccccc1F)CC2 | -10 | 68*
Cc1ccc(CC(=O)N2CCCC2c2nc(-c3cccc(Cl)c3)no2)cc1 (stereo unspecified) | -4 | 61*
COc1cc(C=C2SC(=S)N(c3cccc(O)c3)C2=O)ccc1O | -81 | 81*
CCOc1ccc(Nc2c3ccccc3nc3ccccc23)cc1 | -6 | 63*
CCC(CC)C(=O)N1CCc2c(c(C(=O)NCc3cccc(C)c3)nn2C)C1 | -2 | 21
O=c1[nH]c2ccc(S(=O)(=O)NCc3ccc4c(c3)OCO4)cc2[nH]c1=O | -4 | -2
O=C(Nc1ccc2c(c1)OCCO2)c1ccnc(N2CCNC(c3ccccc3)C2)c1 (stereo unspecified) | 4 | 16
O=C(Nc1nc(C(=O)N2CCN(c3cccc(C(F)(F)F)c3)CC2)co1)C1CC1 | -4 | 16
O=C(Cc1ccc(F)cc1)N1CCCC1c1ccccc1F (stereo unspecified) | -4 | -11
